Where “and” joins values, the source holds several entries; their conditions need not be identical. Equal entries are not always repeated. The panel holds about 83,000 compounds, 20% with a hit somewhere; the sample as a whole holds those more often.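 Results are percent growth after 48 hours of single-concentration exposure. 100 means growth as in untreated cells, lower positive values show inhibition; negative values down to -100 show cell death.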 Values without a mark were called inactive. Calls of active or inactive are those of the source. Rule for the calls: active = growth percent below 10; inactive = the rest.

One assay concerns K-562 leukemia. Briefly: NCI-60 one-dose screen, 48 h (100 = growth as untreated, 0 = no growth, -100 = all killed). As to conditions: 10 µM unless noted.
Regarding `O=C(O)C(Br)CBr` (stereo unspecified), the growth was 104%. As to `COC(=O)CCP(CCC(=O)OC)c1ccccc1`, the growth is 111%. Still for that read-out and setting: as for `COc1ccc(N)cc1N`, the figure is 115%; as for `CC1=C(C)C(=O)O[C@@H]([C@](C)(O)[C@]2(O)CC[C@@]3(O)[C@@H]4C[C@H]5O[C@]56CC=CC(=O)[C@]6(C)[C@H]4CC[C@]23C)C1`, 3.63% (active). For `COc1ccc(N)cc1OC`, the growth was 129%. For `O=C(O)c1ccc(=O)[nH]c1`, the growth is 102% and 89.2%.

Regarding `O=S(=O)(F)c1cccc(Cl)c1C[P+](c1ccccc1)(c1ccccc1)c1ccccc1`, the growth is 77.2%.

In the case of `O=[N+]([O-])c1c(Cl)cc(Cl)c([N+](=O)[O-])c1Cl`, the growth was 103%. Still for that read-out and setting: the same measure for `O=C(O)CNCP(=O)(O)O`: 101%; for `CCCCOC(N)=O`: 102%. Consider `c1ccc(CCN2CCCCC2)nc1`, for which the growth was 97.6%. On to `O=[N+]([O-])c1cc(Br)c(O)c(Br)c1`, for which the growth was 123%. On to `CC1=C2[C@H]3OC(=O)[C@@H](C)[C@@H]3CC[C@@]2(C)C=CC1=O`, for which the growth was 110%. On to `CC(Oc1ccc(-c2ccccc2)cc1)C(=O)O` (stereo unspecified), for which the growth is 112%.

Take `O=[N+]([O-])c1ccc(CI)cc1`: the growth is 12.3%. With `CN1[C@@H](CC(=O)c2ccccc2)CCC[C@H]1CC(=O)c1ccccc1`, the growth is 102%. Turning to `O=S1(=O)OCCO1`, the growth is 99.1%. In the case of `Cc1cc[n+](CCc2ccccc2)cc1`, the growth was 85.7% and 89.1%.

As to `CN1C2CCC1[C@@H](COC(=O)c1ccccc1)[C@@H](O)C2` (stereo partly specified), the growth was 81.3%. With `O=C1NC(=O)C(=C/C=C/c2ccccc2)C(=O)N1`, the growth is 8.24% (active).

Turning to `Cc1cc(N)ccc1N`, the growth was 105%. `COC(=O)C1=CO[C@@H](C)[C@@H]2CN3CCc4c([nH]c5cc(OC)ccc45)[C@@H]3C[C@H]12`: the growth is 97.6%. Still for that read-out and setting: the same measure for `NC1CN2CCC1CC2` (stereo unspecified): 87.6%. The same measure, in the same setting: as for `Cc1ccc(C(=O)O[C@H](C(=O)O)[C@H](OC(=O)c2ccc(C)cc2)C(=O)O)cc1`, the figure is 89.9%. With `C=CC1CN2CCC1CC2C(O)c1ccnc2ccccc12` (stereo unspecified), the growth is 231%. For `CC1(C)CN=C(NN=C(/C=C/c2ccc(C(F)(F)F)cc2)/C=C/c2ccc(C(F)(F)F)cc2)NC1`, the growth was -37.5% (active). On to `CC1=CC(=O)CCC12CCOC2=O` (stereo unspecified), for which the growth was 97.1%.

As to `COc1cc(-c2ccc(N)c(OC)c2)ccc1N`, the growth is 138%.

Regarding `O=C(O)c1cc([N+](=O)[O-])cc([N+](=O)[O-])c1`, the growth was 116%. `ClCc1ccc(Cl)c(Cl)c1`: the growth was 107%. With `NC(=O)Oc1cc(OC(N)=O)cc(N(CCCl)CCCl)c1`, the growth was 55.2%. In the case of `CCC(=O)C(CC(C)[N+](C)(C)C)(c1ccccc1)c1ccccc1` (stereo unspecified), the growth is 103%. As for `CNC(=O)CCl`, the growth is 121%.

A further assay relates to MALME-3M melanoma. The description is as above. As to conditions: 10 µM unless noted.
On to `COc1ccc(N)cc1N`, for which the growth is 117%.

For the compound `CC1=C(C)C(=O)O[C@@H]([C@](C)(O)[C@]2(O)CC[C@@]3(O)[C@@H]4C[C@H]5O[C@]56CC=CC(=O)[C@]6(C)[C@H]4CC[C@]23C)C1`, the growth was -4.58% (active). The same measure, in the same setting: as for `COc1ccc(N)cc1OC`, the figure is 129%. In the case of `O=C(O)c1ccc(=O)[nH]c1`, the growth was 109% and 104%. `O=S(=O)(F)c1cccc(Cl)c1C[P+](c1ccccc1)(c1ccccc1)c1ccccc1`: the growth was 90.4%.

As for `O=[N+]([O-])c1c(Cl)cc(Cl)c([N+](=O)[O-])c1Cl`, the growth was 175%. As for `c1ccc(CCN2CCCCC2)nc1`, the growth was 141%. Still for that read-out and setting: the same measure for `OCCN=Cc1c[nH]c2ccccc12`: 104%; for `CC1=C2[C@H]3OC(=O)[C@@H](C)[C@@H]3CC[C@@]2(C)C=CC1=O`: 87.3%. Consider `CCOC(=O)c1ccccc1C(=O)OCC`, for which the growth is 102%. Same read-out and setting: as for `O=[N+]([O-])c1ccc(CI)cc1`, the figure is 85.6%; as for `O=S1(=O)OCCO1`, 88.8%; as for `Cc1cc[n+](CCc2ccccc2)cc1`, 75.4% and 88.6%. Regarding `CN1C2CCC1[C@@H](COC(=O)c1ccccc1)[C@@H](O)C2` (stereo partly specified), the growth was 129%.

For the compound `O=C1NC(=O)C(=C/C=C/c2ccccc2)C(=O)N1`, the growth is -4.86% (active). The same measure, in the same setting: the same measure for `Cc1cc(N)ccc1N`: 105%. `NC1CN2CCC1CC2` (stereo unspecified): the growth is 105%. `Cc1ccc(C(=O)O[C@H](C(=O)O)[C@H](OC(=O)c2ccc(C)cc2)C(=O)O)cc1`: the growth was 107%. On to `C=CC1CN2CCC1CC2C(O)c1ccnc2ccccc12` (stereo unspecified), for which the growth was 140%.

As to `COC12CC3C4=CCOC5CC(=O)N6c7ccccc7C1(CCN2C4)C6C53` (stereo unspecified), the growth is 112%. As for `CC1(C)CN=C(NN=C(/C=C/c2ccc(C(F)(F)F)cc2)/C=C/c2ccc(C(F)(F)F)cc2)NC1`, the growth was -58.8% (active). On to `CC1=CC(=O)CCC12CCOC2=O` (stereo unspecified), for which the growth is 89.9%.

On to `COc1cc(-c2ccc(N)c(OC)c2)ccc1N`, for which the growth is 78.1%.

On to `O=C(O)c1cc([N+](=O)[O-])cc([N+](=O)[O-])c1`, for which the growth is 109%. `ClCc1ccc(Cl)c(Cl)c1`: the growth is 83%. For `NC(=O)Oc1cc(OC(N)=O)cc(N(CCCl)CCCl)c1`, the growth is 80.6%. On the same count and under the same terms, the same measure for `CCC(=O)C(CC(C)[N+](C)(C)C)(c1ccccc1)c1ccccc1` (stereo unspecified): 106%. For the compound `CNC(=O)CCl`, the growth is 92.5%.

The values above are taken from PubChem BioAssay (NCI).
